High-throughput results (PubChem)
Compounds with a hit are over-represented: about 7.1% of the library has one in this group of screens.
Cav3 T inh: human Cav3.2 channel inhibition, primary screen; O95180; Cav3.2-expressing cells, Fluo-4 calcium fluorescence FDSS; active compounds read low; B-score at 10 µM; actives 4% (n = 100,000); AID 449739;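 active = single-dose well whose peak fluorescence ratio is a statistical outlier from its plate by either plate-standardised score or position-corrected B-score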
M1 agonist: agonists of M1 muscarinic receptor; CHO-M1 cells, Fluo-4 calcium fluorescence, agonist mode; active compounds read high; B-score at 10 µM; actives 3% (n = 64,000);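 active = fluorescence rise, raw or as B-score row- and column-corrected plate score, outside the 99.7% band of its plate's samples, either direction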
Pyk2 oligo antag: antagonists of human Pyk2 oligomerization | z-score (the deposit names both 25 µM and 10 µM) | Q293 cells, Pyk2 FERM NanoBiT luminescence; active compounds read low | actives 0.83% (n = 99,000) | Q14289;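 active = Z-score of -3 or lower, scaled per plate to the spread of control and sample wells; inactive = z-score above -3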;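 also: negative z-score means lost luminescence so less FERM oligomerization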
M1 antagonist: antagonists of rat M1 muscarinic receptor. actives 3.4% (n = 64,000). B-score at 10 µM. CHO-M1 cells, Fluo-4 calcium, ACh EC80 antagonist mode; active compounds read low;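 active = calcium fluorescence response, raw or row-and-column corrected B-score, differing from the plate sample mean either way at a set confidence level, mostly lower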
M1 ag confirm: confirmation of rat M1 muscarinic receptor agonists. AID 1488. fluorescence change (max-min) at 10 µM. shares compounds with M1 agonist. CHO-M1 cells, Fluo-4 calcium fluorescence, agonist mode; actives lie on both sides. actives 19% (n = 1,700);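 active = fluorescence change differs from the solvent-only DMSO control mean at a set confidence level in both duplicate runs; inconclusive = differs from solvent-only control mean in just one of two runs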;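 also: an EC20 dose of acetylcholine follows compound addition during the same imaging run; raw fluorescence intensity difference in instrument units with no normalization to controls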
M4 ag counter: counter-screen for M1 agonists: activity at rat M4 receptor; shares compounds with M1 agonist; CHO M4/Gqi5 cells, Fluo-4 calcium fluorescence, agonist mode; actives lie on both sides; fluorescence change (max-min) at 10 µM; actives 9% (n = 1,700); AID 1741;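 active = fluorescence change differing from the plate's solvent-only control wells at 99.7% confidence in both duplicates, whether higher or lower; inconclusive = differs from solvent controls in only one of two duplicates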
Target sequence (P08485 whole entry, looked up): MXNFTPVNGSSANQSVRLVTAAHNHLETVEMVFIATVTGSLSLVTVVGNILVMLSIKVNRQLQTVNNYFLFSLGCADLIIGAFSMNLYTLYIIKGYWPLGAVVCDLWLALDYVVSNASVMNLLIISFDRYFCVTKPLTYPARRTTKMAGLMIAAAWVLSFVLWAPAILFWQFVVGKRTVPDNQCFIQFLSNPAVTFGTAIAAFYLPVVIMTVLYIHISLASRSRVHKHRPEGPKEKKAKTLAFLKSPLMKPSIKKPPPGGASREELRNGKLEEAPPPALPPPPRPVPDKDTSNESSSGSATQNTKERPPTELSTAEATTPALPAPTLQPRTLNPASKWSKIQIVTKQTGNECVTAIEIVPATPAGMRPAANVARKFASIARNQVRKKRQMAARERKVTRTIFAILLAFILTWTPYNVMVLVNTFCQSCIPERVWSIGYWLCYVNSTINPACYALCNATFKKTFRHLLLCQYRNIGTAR
* marks the source's active call; other numbers are inactive results; ? = inconclusive; nt = no result shown.

SMILES | Cav3 T inh | M1 agonist | Pyk2 oligo antag | M1 antagonist | M1 ag confirm | M4 ag counter
COc1cc(C(=O)Nc2nccs2)c(Br)c(OC)c1OC | -1.62 | 2.89* | -0.86 | -0.647 | -10.6 | -41.1
CCC(C)(C)NC(=O)C(c1cccc(OC)c1)N(C(=O)c1ccn[nH]1)c1cccc(OC)c1 (centres undefined) | -5.09* | 12* | -1.36 | -0.952 | -23.9* | -68.2*
CCN(CC)CCCNC(CC(=O)O)C(=O)O (centres undefined) | nt | 1.07 | nt | 0.063 | nt | nt
Cc1ccccc1OCC(=O)N/N=C/c1cccn1C | 0.238 | nt | -0.03 | nt | nt | nt
CCOC(=O)Cc1nnc2c(Nc3ccccc3F)nc3nonc3n12 | 0.0235 | 4.33* | -0.22 | -0.637 | ? | -54.4
CC1CCN(c2nc(-c3ccco3)c3c(c2C#N)CC(C)(C)OC3)CC1 | 0.452 | 4.51* | nt | 0.0935 | -1.45 | -16.1
O=C(NCc1cccnc1)C1CC(=O)N(CCc2ccccc2)C1 (centres undefined) | -0.658 | nt | nt | nt | nt | nt
CN1CCN(CC(=O)Nc2c(C(=O)C3CC3)oc3ccccc23)CC1 | 1.08 | 1.39 | 0.59 | -1.83 | nt | nt
CC(=Nc1cccc(O)c1)c1sc2ccccc2c1O | -1.33 | 5.43* | -0.27 | -0.0368 | 42.8 | 40.7
Cc1cc(NC(=O)CSc2nnnn2C)n(-c2ccccc2)n1 | 0.528 | nt | 0.61 | nt | nt | nt
CC(C)(C)[C@]1(O)CCN2C[C@H]3c4ccccc4CCc4cccc(c43)[C@@H]2C1 | -3 | nt | nt | nt | nt | nt
COC(=O)c1ccc(NC(=O)Nc2ccc(F)cc2)cc1 | -2.95 | 15.3* | 0.92 | -3.41* | 32.6 | 52.4
Cc1ccccc1-c1nc(CS(=O)(=O)CC(=O)NCCCN2CCCC2=O)c(C)o1 | 0.199 | -0.752 | nt | 0.575 | nt | nt
O=C(c1ccccc1C(=O)N1CCN(c2ccccc2)CC1)N1CCN(c2ccccc2)CC1 | -0.717 | 3.74* | 0.95 | 0.256 | 5.41 | -40.9
CCOC(=O)CN(C)C(=O)C1CCCN1C(=O)OC(C)(C)C (centres undefined) | -1.25 | nt | nt | nt | nt | nt
Cc1ccc(S(=O)(=O)NNc2ccccc2)cc1 | -0.148 | nt | 0.55 | nt | nt | nt
CC1(c2cc([N+](=O)[O-])cc([N+](=O)[O-])c2)CC(C)(C)N(C(=O)c2ccccc2)c2ccccc21 (centres undefined) | 0.217 | nt | 1.5 | nt | nt | nt
CCN1C(=O)c2cccc3c(NC(=O)c4ccc5c(c4)OCCO5)ccc1c23 | -0.0962 | 8.95* | 0.86 | 0.0359 | 2.75 | 134*
N/C(Cc1ccc([N+](=O)[O-])cc1)=N\OC(=O)c1ccc2ccccc2c1 | -1.84 | nt | 3.52 | nt | nt | nt
Cc1nn(CC#N)c(=O)n1-c1cccc(F)c1 | 0.272 | nt | 0.07 | nt | nt | nt
CCN(C(=O)COc1cc(=O)n(CC)c2ccccc12)c1cc(Cl)ccc1OC | -5.46* | 7.85* | nt | -0.23 | ? | -43.8
N/C(Cc1ccc(Cl)cc1)=N\OC(=O)C1CCCCC1 | nt | nt | -0.37 | nt | nt | nt
COc1ccccc1-c1cc(C(F)(F)F)n2ncc(S(=O)(=O)c3ccccc3)c2n1 | -2.08 | nt | -1.82 | nt | nt | nt
O=C(COC(=O)c1c2c(nc3ccccc13)CCCC2)Nc1ccc2c(c1)OCO2 | -2.52 | 13.3* | -3.47* | -1.97* | ? | -15.8
CCOC(=O)c1c(NC(=O)CN2CCN(c3ccc(Cl)cc3)CC2)sc(C)c1C | -0.521 | nt | 1.14 | nt | nt | nt
SMILES | Cav3 T inh | M1 agonist | Pyk2 oligo antag | M1 antagonist | M1 ag confirm | M4 ag counter
Cc1c(C(=O)NCC2COc3ccccc3O2)oc2ccc(S(=O)(=O)N3CCOCC3)cc12 (centres undefined) | nt | 16* | -1.99 | -2.42* | -12.6 | ?
O=C(Nc1nnc(-c2ccc3c(c2)CCCC3)o1)C1CCCCC1 | 0.299 | -0.144 | nt | -0.48 | nt | nt
CCC(C)[C@H](NC(=O)NCC1CCCO1)C(=O)OC (some centres undefined) | 0.445 | 4.95* | 0.14 | 1.01 | -1.9 | -9.07
Cc1cc(/C=N/n2cnnc2)c(C)n1-c1cc(Cl)ccc1Cl | -1.09 | -0.705 | 1.38 | -0.232 | nt | nt
CN1C(=O)CSc2ccc(NC(=O)Nc3ccccn3)cc21 | 0.781 | -0.343 | -2.38 | 0.322 | nt | nt
CC1(c2nnc(-c3cccc(Cl)c3)o2)CC(c2cccnc2)=NO1 (centres undefined) | 1 | nt | nt | nt | nt | nt
CC1=C(C#N)CCC(=O)N1Cc1ccc(C)cc1 | 0.0106 | nt | 1.06 | nt | nt | nt
CN(C)c1ccc2c(c1)OC(N)=C(C#N)C2c1cccc(F)c1 (centres undefined) | nt | 20.3* | -3.15* | -3.44* | 163* | 120*
c1ccc2[nH]c(-c3ccnc4ccccc34)nc2c1 | 0.361 | 2.4* | -0.14 | -0.987 | -11.2 | -34.1
Cc1c(C(=O)NCCc2ccccc2)oc2ccc(S(=O)(=O)N3CCOCC3)cc12 | 0.259 | 2.29* | 0.68 | -1.7 | -31* | ?
CCOC(=O)C1CCN(c2nc3ccccc3nc2C(C#N)C(=O)OCCOC)CC1 (centres undefined) | -2.61 | 6.21* | -1.74 | -0.0269 | 0 | -9.62
O=C(Nc1ccc2c(c1)OCO2)C1Cc2ccccc2CN1S(=O)(=O)c1cccs1 (centres undefined) | -1.74 | 5.54* | -0.73 | -1.16 | -0.255 | -21.5
O=C(CCc1ccc(S(=O)(=O)N2CCOCC2)cc1)Nc1nc(COc2ccccc2)cs1 | nt | nt | -0.82 | nt | nt | nt
CCOC(=O)c1ccc(NC(=O)Nc2ccc(OC)c(OC)c2)cc1 | 0.45 | 7.31* | 0.07 | -0.445 | -22.4* | ?
CN1C(=O)/C(=C/c2cc(N=Nc3ccccc3)ccc2O)SC1=S | 0.356 | nt | -1.66 | nt | nt | nt
COC(=O)C1=NN(c2ccccc2)C2(S1)S/C(=C\c1ccccc1)C(=O)N2c1ccccc1 (centres undefined) | -1.05 | nt | 1.6 | nt | nt | nt
O=C(NC(NC(=S)Nc1ccccc1C(=O)O)C(Cl)(Cl)Cl)c1cccc([N+](=O)[O-])c1 (centres undefined) | -1.14 | nt | -0.34 | nt | nt | nt
COc1cccc(C(=O)N2CCN(C3CCC(c4ccccc4)CC3)CC2)c1OC (centres undefined) | nt | 18.2* | -0.42 | -3.14* | ? | -39.9
CCCCOc1ccc(S(=O)(=O)Nc2cccnc2)cc1 | -1.36 | 4.89* | -0.85 | -1.48 | -1.35 | ?
CC(=Nc1ccc(C)cc1)c1sc2ccccc2c1O | -0.892 | nt | -0.36 | nt | nt | nt
O=C(Nc1cccc2nsnc12)C1CC(=O)N(c2ccccc2)C1 (centres undefined) | 0.116 | -2.66* | 0.02 | 0.015 | ? | ?
COC(=O)C(C#N)c1nc2ccccc2nc1N1CCCC1 (centres undefined) | -2.29 | -0.0178 | -0.23 | 0.696 | nt | nt
COc1ccc(S(=O)(=O)N(Cc2cc3ccc(OC)cc3[nH]c2=O)CC2COCCO2)cc1 (centres undefined) | 0.427 | 4.88* | -0.48 | -0.192 | -12.2 | ?
Cc1[nH]nc2c1C1(CCN(C(=O)c3ccccc3)CC1)C(C#N)=C(N)O2 | 0.829 | 22.8* | -0.12 | 0.162 | -12.4 | -28.8
CSc1ccc(C2C(C#N)=C(N)Oc3c2ccc(=O)c2c(C)oc(C)c32)cc1 (centres undefined) | -1.52 | 7.17* | -0.77 | 0.551 | 15.4 | -18.3
Cc1c(CN(C)C(=O)c2sc3cc(Cl)ccc3c2Cl)cnn1C | 0.14 | nt | -1.51 | nt | nt | nt
CCOc1ccccc1C(=O)NCC(=O)OCC(=O)N1C(C)CCCC1C (centres undefined) | 0.556 | -2.55* | 1.64 | -0.299 | ? | -83.7*
Cc1ccc(C(C(=O)NC2CCCC2)N(Cc2ccc3c(c2)OCO3)C(=O)Cc2cccs2)cc1 (centres undefined) | -0.228 | nt | -1.76 | nt | nt | nt
